# Test results from publication PMC4336329 (PLoS ONE, 2015).
# Among all 310,000 compounds or so, about 14,000 (4.5%) showed an effect of 50% or more. The effect is printed as a negative number. The sample holds strong results, similar compounds and a random draw of the others, so the mix is not that of the screen.
# Molecular target: human ether-à-go-go-related gene (hERG) potassium channel (human, UniProt Q12809)
# Experiment: primary screen, population patch clamp on CHO cells stably expressing hERG; higher = less effect of the substance
# 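Note: peak tail current of the secondary pulse compared with the same well before compound.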
# human ether-à-go-go-related gene (hERG) potassium channel, sequence (Q12809 whole entry, looked up): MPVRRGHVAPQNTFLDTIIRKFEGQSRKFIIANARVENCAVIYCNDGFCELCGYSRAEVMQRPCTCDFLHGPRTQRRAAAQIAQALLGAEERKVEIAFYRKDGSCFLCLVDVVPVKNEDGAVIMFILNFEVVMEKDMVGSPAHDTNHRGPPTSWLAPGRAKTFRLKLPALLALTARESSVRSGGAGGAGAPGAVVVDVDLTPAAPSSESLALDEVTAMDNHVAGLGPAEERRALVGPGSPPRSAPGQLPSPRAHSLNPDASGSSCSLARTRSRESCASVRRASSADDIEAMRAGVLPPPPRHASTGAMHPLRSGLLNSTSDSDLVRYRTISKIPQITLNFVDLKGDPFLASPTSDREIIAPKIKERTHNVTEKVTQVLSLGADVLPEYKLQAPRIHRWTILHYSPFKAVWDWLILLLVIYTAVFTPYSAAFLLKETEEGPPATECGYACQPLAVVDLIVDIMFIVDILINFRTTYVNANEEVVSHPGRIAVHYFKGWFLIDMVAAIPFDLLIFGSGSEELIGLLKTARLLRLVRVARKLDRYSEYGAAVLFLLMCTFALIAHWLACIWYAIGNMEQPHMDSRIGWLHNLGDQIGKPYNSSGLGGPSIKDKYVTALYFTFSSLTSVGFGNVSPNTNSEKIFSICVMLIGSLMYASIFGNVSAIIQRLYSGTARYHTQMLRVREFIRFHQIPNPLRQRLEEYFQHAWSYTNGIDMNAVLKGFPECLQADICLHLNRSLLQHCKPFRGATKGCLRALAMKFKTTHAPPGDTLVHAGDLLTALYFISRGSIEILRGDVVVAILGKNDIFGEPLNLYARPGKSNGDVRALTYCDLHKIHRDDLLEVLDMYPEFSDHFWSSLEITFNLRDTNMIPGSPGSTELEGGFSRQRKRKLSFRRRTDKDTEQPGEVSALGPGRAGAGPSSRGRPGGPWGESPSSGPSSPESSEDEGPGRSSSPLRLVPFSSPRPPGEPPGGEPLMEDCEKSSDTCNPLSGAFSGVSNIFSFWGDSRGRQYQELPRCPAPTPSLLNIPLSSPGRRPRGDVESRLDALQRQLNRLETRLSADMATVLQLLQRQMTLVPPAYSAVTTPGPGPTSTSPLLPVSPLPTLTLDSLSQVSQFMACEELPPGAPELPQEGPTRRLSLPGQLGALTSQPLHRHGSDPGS
row,SMILES,"hERG current change (%, negative = inhibition) at 10uM [%]"
1,O=C(O)c1ccc(CSCc2ccccc2F)o1,-1.86
2,Cl.OC(COCc1ccccc1)CN1CCCC1 (stereo not drawn),-6.03
3,Cc1ccc(N2CCN(c3ccc(NC(=O)CCC(=O)O)cc3)CC2)cc1,19.6
4,CCCN(C(=O)Cn1ncc2c(=O)oc3ccccc3c21)c1cccc(C)c1,-54.3
5,CCCCc1nc(N2CCN(C(=O)c3ccco3)CC2)c(C#N)c2c1CCCC2,-5.71
6,CCOc1ccccc1NC(=O)Nc1ccc(OC)nc1,14.7
7,CN(C/C=C/c1ccccc1[N+](=O)[O-])Cc1ccccc1,-46
8,CCn1cnc2cc(NCc3ccc(Cl)cc3)ccc21,-68
9,COc1cccc(=O)c2c(C)oc(C)c12,3.11
10,COc1ccccc1CN(CC(=O)NCc1ccc(F)cc1)C(=O)c1csnn1,-35.3
11,O=C(N/C(=C\c1cccc([N+](=O)[O-])c1)C(=O)N1CCOCC1)c1ccco1,14.9
12,CCN(CC)c1nc(Nc2ccc([N+](=O)[O-])cc2)nc(N(CC)CC)n1,11.1
13,c1ccc(-c2[nH]ncc2-c2nc3ccccc3[nH]2)cc1,-11
14,NNC(=O)c1oc2nc(-c3ccco3)cc(-c3ccco3)c2c1N,-12.8
15,COc1cccc(/C=C/C(=O)NNC(=O)c2ccncc2)c1,-20.5
16,N#CC1(NC(=O)CSc2nc3ccccc3s2)CCCCC1,-15.7
17,Nc1nc(COC(=O)CCC(=O)c2ccc(Cl)cc2)nc(Nc2ccccc2)n1,6.39
18,COc1ccc(Cl)cc1NC(=O)CN(C)C(=O)c1cc(=O)c2ccccc2o1,-28
19,Cl.OC(COc1ccc(Cl)cc1Cl)CN1CCc2ccccc2C1 (stereo not drawn),-58.6
20,CSc1nnc2c(n1)OC(c1ccccn1)N(C(C)=O)c1ccccc1-2 (stereo not drawn),1.42

row,SMILES,"hERG current change (%, negative = inhibition) at 10uM [%]"
1,CC(=O)c1cccc(CN2CCC(CO)(CCCc3ccccc3)CC2)c1,-63.9
2,CCC(CO)NCC(O)COCc1ccc2c(c1)OCO2 (stereo not drawn),10.1
3,CNC(=O)c1ccc(-c2cc(C(F)(F)F)nn2C)s1,17.6
4,COCCNC(=O)CSc1nc2ccccc2c(=O)n1CCC(=O)N1CCN(c2ccccc2)CC1,-35
5,CC(C)c1cccc(OCCCCN(C)C)c1.O=C(O)C(=O)O,-14.1
6,Cc1ccc(/C=N/NC(=O)Cn2cnc3ccccc32)o1,3.48
7,COc1ccc(CCNC(=O)C2CC2)cc1OC,-18.3
8,COc1ccccc1C(=O)C1CCCN(Cc2cccc3nccnc23)C1 (stereo not drawn),-67.4
9,COc1ccccc1CCC(=O)N1CCC(n2nccc2NC(=O)C2CCOC2)CC1 (stereo not drawn),23.1
10,COc1ccc(/C=N/NC(=O)c2ccc3nc[nH]c3c2)cc1OC,20.7
11,O=C(O)c1cc(NC(=O)c2cccc(F)c2)cc(NC(=O)c2cccc(F)c2)c1,15.4
12,COc1ccc(S(=O)(=O)N(C)CC(=O)N2CCN(c3ccc(F)cc3)CC2)cc1OC,-44
13,C/C=C/c1ccc(OCCCNC(C)CC)c(OC)c1.O=C(O)C(=O)O (stereo not drawn),-14
14,CC1(C)Cc2c(cnn2-c2ccc(F)cc2)C(NC(=O)CCN2CCCC2=O)C1 (stereo not drawn),5.01
15,O=C(CN1CCN(Cc2ccc3c(c2)OCO3)CC1)N1CCc2[nH]c3ccc(F)cc3c2C1,-62.8
16,O=C(N/N=C/c1cccnc1)C1CC1(c1ccccc1)c1ccccc1 (stereo not drawn),-55.6
17,CC(=O)c1c(C)[nH]c(C(=O)COc2cc(C)ccc2C(C)C)c1C,14.1
18,Cc1c(CCC(=O)O)c(=O)oc2cc3occ(-c4ccccc4)c3cc12,-27.8
19,CCN(CC)S(=O)(=O)c1ccc(-c2cn3ccc(C)cc3n2)cc1,7.52
20,Cc1ccc(S(=O)(=O)N(C)C)cc1NC(=S)NNC(=O)C1CC1,-54.6

row,SMILES,"hERG current change (%, negative = inhibition) at 10uM [%]"
1,O=c1c2c(-c3ccc([N+](=O)[O-])cc3)csc2nc2n1CCCCC2,-34.6
2,COc1ccccc1CC(=O)N(CCC1=CCCCC1)c1c(N)n(Cc2ccccc2)c(=O)[nH]c1=O,-12
3,CCN(CC)CCn1c2c(c(SCC(=O)Nc3ccc4c(c3)OCCO4)nc1=O)CCCC2,-20.4
4,Cc1cccc[n+]1CCCCCCCCCC[n+]1ccccc1C.[Br-],37.8
5,CSc1ncc(CN2CCc3c([nH]c4ccccc34)C2c2cccc(O)c2)cn1 (stereo not drawn),-22.9
6,N#Cc1ccc(-c2ccc(F)cc2)nc1SCC(=O)Nc1sc2c(c1C#N)CCC2,4.57
7,Cc1nc(SCC(=O)NC2CCCC2)[nH]c(=O)c1Cc1ccccc1,7.93
8,CCOc1ccccc1CN1CCC(CO)(CCOc2ccccc2)CC1,-80.2
9,CCCCC(OC(=O)c1ccco1)C(=O)NCc1ccc(C)cc1 (stereo not drawn),-0.428
10,Cc1ccc(C)c(C(=O)COC(=O)c2cc(Cl)nc3ccccc23)c1,26.4
11,CN1C(CC(=O)c2ccccc2)CCCC1CC(O)c1ccccc1 (stereo not drawn),-82.4
12,COc1ccc2cc3cc(C(=O)NCCN4CCc5ccccc5C4)sc3nc2c1,-32.9
13,CCOC(=O)C1=CN(CC2CCCO2)C=C(C(=O)OCC)C1c1ccccc1C(F)(F)F (stereo not drawn),-64.7
14,O=C(CCC(=O)c1ccc[nH]1)c1ccc(Cl)cc1,-5.4
15,Cc1ccc(C(C)NC(=O)Cc2cccs2)c(C)c1 (stereo not drawn),-9.26
16,O=C(CCCC(=O)N(CC(=O)NC1CCCC1)c1cccc(F)c1)Nc1ccccn1,4.77
17,O=C(O)c1cc([N+](=O)[O-])ccc1N1CCC(Cc2ccccc2)CC1,-4.42
18,COc1ccc(CCNC(=O)CN2CCN(c3cccc(C(F)(F)F)c3)CC2)cc1,-46.3
19,Brc1cccc(OCCN2CCCCC2)c1.O=C(O)C(=O)O,-21.3
20,CN1CCN(c2ccc(S(=O)(=O)N3CCCCC3)cc2NC(=O)c2ccc3ccccc3c2)CC1,-40.4
